In PubChem BioAssay AID1159580 (chemical genetic matrix, 2015):
Several values for one entry are separate records, joined by “and”; a condition that tells them apart may be missing. Equal entries are not always repeated. The campaign covered roughly 5,500 compounds. About 2,000 (36%) were called active. Not shown: some 18% with an inconclusive outcome. Rule as the data show it: active = normalized growth mostly below about 0.91 (no sharp cut-off); inconclusive = no clear call, values can overlap the other calls; inactive = mostly above about 0.92. The list shows a part of the results.

Test: chemical genetic growth profiling, strain panel (AID 1159580);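 also: tested at 20 µM; growth read once vehicle control cultures reached saturation at 30 °C; 1 = growth at the plate median or of vehicle wells; lower values mean less growth of the strain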
Conditions: S. cerevisiae deletion strains, growth OD

Measured: normalized growth

CC(C)=CCOc1c2occc2cc2ccc(=O)oc12
0.297 (active) and 0.984 (inactive): locus YJL095W, strain BCK1, stronger effect = lower value
inactive: locus YAL021C, strain ccr4, stronger effect = lower value 0.963 | locus YBR231C, strain swc5, stronger effect = lower value 0.922 | locus YCR088W, strain abp1, stronger effect = lower value 0.928 | locus YDL005C, strain med2, stronger effect = lower value 0.947 | locus YDL040C, strain nat1, stronger effect = lower value 0.934 | locus YDR069C, strain doa4, stronger effect = lower value 0.923 | locus YDR159W, strain sac3, stronger effect = lower value 0.944 | locus YDR195W, strain ref2 1.07 | locus YDR297W, strain sur2, stronger effect = lower value 0.926 | locus YDR335W, strain msn5, stronger effect = lower value 0.942 | locus YEL003W, strain gim4, stronger effect = lower value 0.929 | locus YEL037C, strain rad23, stronger effect = lower value 0.937 | locus YEL061C, strain CIN8 (second series), stronger effect = lower value 0.929 | locus YER015W, strain faa2, stronger effect = lower value 0.935 | locus YER016W, strain bim1, stronger effect = lower value 0.927 | locus YER111C, strain swi4, stronger effect = lower value 0.929 | locus YFR010W, strain ubp6, stronger effect = lower value 0.938 | locus YGL227W, strain vid30, stronger effect = lower value 0.918 | locus YHR013C, strain ard1, stronger effect = lower value 0.87 | locus YHR027C, strain rpn1, stronger effect = lower value 0.954 | locus YHR030C, strain SLT2, stronger effect = lower value 0.978 | locus YHR079C, strain IRE1, stronger effect = lower value 0.975 | locus YIL073C, strain SPO22, stronger effect = lower value 0.792 | locus YJL115W, strain asf1, stronger effect = lower value 0.922 | locus YJL154C, strain vps35, stronger effect = lower value 0.935 | locus YJL187C, strain SWE1, stronger effect = lower value 0.929
active: locus YAL013W, strain DEP1, stronger effect = lower value 0.734 | locus YAL026C, strain drs2, stronger effect = lower value 0.874 | locus YAL030W, strain snc1, stronger effect = lower value 0.928 | locus YBL061C, strain skt5, stronger effect = lower value 0.892 | locus YBR009C, strain hhf1, stronger effect = lower value 0.851 | locus YBR021W, strain FUR4, stronger effect = lower value 0.74 | locus YBR023C, strain chs3, stronger effect = lower value 0.864 | locus YBR171W, strain sec66, stronger effect = lower value 0.865 | locus YBR229C, strain ROT2, stronger effect = lower value 0.896 | locus YBR279W, strain paf1, stronger effect = lower value 0.921 | locus YCL011C, strain gbp2, stronger effect = lower value 0.849 | locus YCL016C, strain dcc1, stronger effect = lower value 0.859 | locus YCL029C, strain bik1, stronger effect = lower value 0.804 | locus YCL061C, strain MRC1, stronger effect = lower value 0.876 | locus YCL069W, strain vba3, stronger effect = lower value 0.912 | locus YDL035C, strain GPR1, stronger effect = lower value 0.857 | locus YDL074C, strain BRE1, stronger effect = lower value 0.606 | locus YDL101C, strain DUN1, stronger effect = lower value 0.559 | locus YDL185W, strain tfp1, stronger effect = lower value 0.875 | locus YDL192W, strain arf1, stronger effect = lower value 0.67 | locus YDR001C, strain nth1, stronger effect = lower value 0.899 | locus YDR101C, strain arx1, stronger effect = lower value 0.808 | locus YDR137W, strain rgp1, stronger effect = lower value 0.729 | locus YDR150W, strain NUM1, stronger effect = lower value 0.899 | locus YDR162C, strain NBP2, stronger effect = lower value 0.507 | locus YDR318W, strain mcm21, stronger effect = lower value 0.649 | locus YDR334W, strain swr1, stronger effect = lower value 0.892 | locus YDR388W, stronger effect = lower value 0.837 | locus YDR392W, strain spt3, stronger effect = lower value 0.353 | locus YDR502C, strain sam2, stronger effect = lower value 0.736 | locus YER110C, stronger effect = lower value 0.728 | locus YER155C, strain BEM2 (second series), stronger effect = lower value 0.509 | locus YER155C, strain BEM2, stronger effect = lower value 0.575 | locus YER167W, strain BCK2, stronger effect = lower value 0.722 | locus YGL078C, strain dbp3, stronger effect = lower value 0.92 | locus YGL086W, strain mad1, stronger effect = lower value 0.678 | locus YGL167C, strain pmr1, stronger effect = lower value 0.887 | locus YGL173C, strain kem1, stronger effect = lower value 0.885 | locus YGL240W, strain doc1, stronger effect = lower value 0.741 | locus YGL248W, strain PDE1, stronger effect = lower value 0.672 | locus YGL253W, strain hxk2, stronger effect = lower value 0.807 | locus YGR135W, strain pre9, stronger effect = lower value 0.666 | locus YGR252W, strain gcn5, stronger effect = lower value 0.519 | locus YHR079C, strain IRE1 (second series), stronger effect = lower value 0.856 | locus YHR094C, strain hxt1, stronger effect = lower value 0.821 | locus YHR129C, strain ARP1, stronger effect = lower value 0.652 | locus YHR142W, strain chs7, stronger effect = lower value 0.679 | locus YHR200W, strain rpn10, stronger effect = lower value 0.822 | locus YIL066C, strain RNR3, stronger effect = lower value 0.697 | locus YIL125W, strain kgd1, stronger effect = lower value 0.895 | locus YIR030C, strain dcg1, stronger effect = lower value 0.842 | locus YJL092W, strain hpr5, stronger effect = lower value 0.9 | locus YJL095W, strain BCK1 (second series), stronger effect = lower value 0.898 | locus YJL129C, strain trk1, stronger effect = lower value 0.774 | locus YJL134W, strain LCB3, stronger effect = lower value 0.895 | locus YJL164C, strain tpk1, stronger effect = lower value 0.859 | locus YJL166W, strain qcr8, stronger effect = lower value 0.895 | locus YJL168C, strain set2, stronger effect = lower value 0.875 | locus YJL187C, strain SWE1 (second series), stronger effect = lower value 0.739 | locus YJR043C, strain POL32, stronger effect = lower value 0.742
